# Measurements: PubChem BioAssay (EPA / NIEHS)
# Results filed as inconclusive are left out. The source made the active and inactive calls. Rule for the calls: active = hit-call score of the fitted dose curve at least 0.9, where 1 is the maximum; inconclusive = response in the unintended direction; inactive = score below 0.9.
# Molecular target: AR (gene 367) (UniProt P10275)
# Experiment: ACEA_AR_antagonist_80hr: ACEA Biosciences xCELLigence Real-Time Cell Analysis on Androgen Receptor Antagonism for Proliferation (AID 2283787)
# Method: ACEA_AR_antagonist is a cell-based, single-readout assay that uses 22Rv1, a human prostate cancer cell line, with measurements taken at 80 hours after chemical dosing in a 384-well plate, although TO5 and TO6 (mc0.srcf) used a 96-well plate. Differences in plate size can be ignored given data normalization.ACEA_AR_antagonist_80hr is one of two assay component(s) measured or calculated from the ACEA_AR assay. It is designed to make measurements of real-time cell-growth kinetics, a form of growth reporter, as detected with electrical impedance signals by Real-Time Cell Electrode Sensor (RT-CES) technology.Data from the assay component ACEA_AR_antagonist_80hr was analyzed in the positive analysis fitting direction relative to DMSO as the negative control and baseline of activity. Using a type of growth reporter, measures of the cells for loss-of-signal activity can be used to understand the signaling at the pathway-level as they relate to the gene AR. Furthermore, this assay endpoint can be referred to as a primary readout, because this assay has produced multiple assay endpoints where this one serves a signaling function. To generalize the intended target to other relatable targets, this assay endpoint is annotated to the nuclear receptor intended target family, where the subfamily is steroidal.
# The xCELLigence system Multi-E-Plate stations were used to measure the time-dependent response to chemicals. Each compound was tested in an eight-point, 1:4 serial dilution series starting at a maximum final concentration of 100 uM. A maximum starting concentration of 0.5% DMSO was present in the 100 uM chemical samples and was diluted along with the test article dilution series. The screen was performed in biological duplicate using two separate, 96-well, E-Plates 96 for each dilution series (n = 2). Positive controls (MG132 and testosterone) and a negative control (assay media) were tested in quadruplicate on each testing plate. […] Reference compounds were tested with 8 concentrations with 1:5 serial dilutions. All screening was carried out by ACEA Biosciences, Inc. (San Diego, CA). 22Rv1 cells purchased from ATCC were maintained in media supplemented with 10% fetal bovine serum (FBS). Before screening, 22Rv1 cells were preconditioned in assay medium. Cells were then detached and seeded in E-Plates 96 in assay medium. After overnight monitoring of growth once every hour, compounds were added to […] cells and remained in the medium until the end of the experiment. Cellular responses were then recorded once every 5 min for the first 5 h, and once every hour for an additional 100 h.
# Sequence of AR (gene 367) (P10275 whole entry, looked up): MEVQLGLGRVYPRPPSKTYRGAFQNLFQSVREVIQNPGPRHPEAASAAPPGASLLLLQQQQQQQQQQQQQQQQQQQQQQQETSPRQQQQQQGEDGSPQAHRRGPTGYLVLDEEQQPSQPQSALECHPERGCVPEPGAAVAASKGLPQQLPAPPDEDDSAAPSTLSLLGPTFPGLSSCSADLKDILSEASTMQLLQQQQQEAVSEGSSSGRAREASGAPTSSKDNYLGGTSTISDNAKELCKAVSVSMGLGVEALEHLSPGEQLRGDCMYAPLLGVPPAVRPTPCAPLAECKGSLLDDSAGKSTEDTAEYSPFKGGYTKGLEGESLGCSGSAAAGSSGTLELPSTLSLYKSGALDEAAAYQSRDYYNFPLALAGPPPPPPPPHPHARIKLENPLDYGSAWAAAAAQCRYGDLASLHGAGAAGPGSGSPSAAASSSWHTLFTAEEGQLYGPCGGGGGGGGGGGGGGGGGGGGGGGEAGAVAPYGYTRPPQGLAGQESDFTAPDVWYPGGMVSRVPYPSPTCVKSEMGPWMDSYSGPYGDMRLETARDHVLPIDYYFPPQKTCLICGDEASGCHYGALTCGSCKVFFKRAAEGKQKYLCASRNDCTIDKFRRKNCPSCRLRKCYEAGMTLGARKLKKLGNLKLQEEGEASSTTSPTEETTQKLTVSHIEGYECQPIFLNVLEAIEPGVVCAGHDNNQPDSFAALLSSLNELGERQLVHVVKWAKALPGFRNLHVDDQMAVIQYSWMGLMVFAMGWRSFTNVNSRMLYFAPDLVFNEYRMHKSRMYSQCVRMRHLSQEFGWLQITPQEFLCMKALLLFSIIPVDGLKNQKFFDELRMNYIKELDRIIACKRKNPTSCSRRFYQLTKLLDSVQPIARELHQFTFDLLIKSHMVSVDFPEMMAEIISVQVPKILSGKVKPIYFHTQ
Structure (SMILES),AC50,outcome
CC[C@H](c1ccc(O)cc1)[C@@H](CC)c1ccc(O)cc1,10.9 µM (active),
CCCCCCCCCCCCc1ccccc1S(=O)(=O)O,72.9 µM (active),
Cc1oc(-c2ccccc2)nc1CCOc1ccc(C[C@H](Nc2ccccc2C(=O)c2ccccc2)C(=O)O)cc1,8.01 µM (active),
O=C(/C=C/c1ccc(O)cc1)CC(=O)/C=C/c1ccc(O)cc1,29.9 µM (active),
O=c1c(-c2ccc(O)cc2)coc2cc(O)ccc12,,inactive
OCCC(F)(F)C(F)(F)C(F)(F)C(F)(F)C(F)(F)C(F)(F)C(F)(F)C(F)(F)F,,inactive
Cc1cc(CCN2CCN(c3nsc4ccccc34)CC2)cc2c1NC(=O)CC2(C)C,18.7 µM (active),
COc1cc(CCC(=O)CC(=O)CCc2ccc(O)c(OC)c2)ccc1O,74.6 µM (active),
NC(=O)N1C(=O)C(C(=O)c2cc(Cl)cs2)c2cc(F)c(Cl)cc21 (stereo unspecified),,inactive
CCC(=C(c1ccc(O)cc1)c1ccc(OCCN(C)C)cc1)c1ccccc1,7.6 µM (active),
CC(=O)CC(C)(C)O,,inactive
O=C(O)c1ccccc1C(c1ccc(O)cc1)c1ccc(O)cc1,,inactive
N#C[C@@H]1CC(F)(F)CN1C(=O)CNC1CC2CCC(C1)N2c1ncccn1 (stereo partly specified),,inactive
Nc1cccc2c(N)cccc12,77.8 µM (active),
c1ccc2c(c1)ccc1ccccc12,50 µM (active),
Oc1cc2ccccc2c2ccccc12,8.26 µM (active),
